“And” between values parts separate entries of the source, which are not always exact repeats. Equal values may be shown once. The source made the active and inactive calls. Unless noted, the rule behind the calls is not given here. Starred links: 1 amine or outer side, 2 acyl side, 3 side chain; linkers in the order of their positions; H or OH if unused. Positions of bridges follow the written chain, without caps; N, C: chain ends. Non-standard residues stand in square brackets, D forms with d. Residues, ends and D or L forms follow the SMILES beside them. Chains are numbered I, II in the order given. Actinocin(9to1) = Cc1c2oc3c(C)ccc(C(=O)[*:1])c3nc-2c(C(=O)[*:2])c(N)c1=O; NMeV = CN[C@H](C(=O)O)C(C)C; Sar = CNCC(=O)O
What was measured:
[1] = P. berghei load reduction in hepatocytes – cell-based, HepG2, luciferase luminescence, HepG2 viability, primary screen (AID 624349; in the data active = parasite load remaining mostly below about 12%, no sharp cut-off; inactive = mostly above about 10%;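 note: 100% = mean of DMSO negative control wells on the same plate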); details: P. berghei liver stage in HepG2, luciferase luminescence, concentration not given here; parasite load remaining: stronger effect = lower value; viability: measured here: HepG2 viability without parasites
[2] = signal quenchers or enhancers, Cy5 substrate/SSB – biochemical, NIH Clinical Collection, E. coli SSB, artefact control for HCV NS3 helicase inhibitor project (AID 743268); details: Cy5-oligo bound E. coli SSB, fluorescence interference
[3] = system: Hepatitis C virus NS3 helicase; experiment: blockers of NS3h binding to DNA – biochemical, fluorescence polarization, NIH Clinical Collection, primary screen (AID 743270); details: NS3 helicase binding to Cy5-dT15 DNA, stronger effect = higher value, concentration not given here
[4] = target: Single-stranded DNA-binding protein (Escherichia coli (strain K12)) (UniProt P0AGE0); experiment: SSB-ssDNA binding inhibitors – biochemical, fluorescence polarization, NIH Clinical Collection, counter-screen for HCV NS3 helicase inhibitor project (AID 743271; in the data active = inhibition above about 28%); details: E. coli SSB-DNA binding, stronger effect = higher value, concentration not given here
[5] = compounds distorting NS3 helicase fluorescence signal – biochemical, NIH Clinical Collection, artefact control for HCV NS3 helicase inhibitor project (AID 743272); details: fluorescence interference counterscreen, HCV NS3 helicase assay; stronger effect = lower value;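 note: HCV NS3 helicase with a Cy5 labelled single stranded DNA probe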
[6] = system: Neuropilin-2 / VEGF-C interaction (human); experiment: small molecules blocking Neuropilin-2/VEGF-C interaction – biochemical, microplate binding format, z-score (AID 743281); details: microplate NRP2/VEGF-C binding assay; stronger effect = lower value
[7] = Wnt pathway potentiators raising nuclear beta-catenin – imaging, WNT3A-conditioned medium, mouse C2C12, NPC library, primary screen (AID 1117326; in the data active = nuclear beta-catenin stimulation mostly above about 4.2%, no sharp cut-off; inactive = mostly below about 10%); details: stronger effect = higher value
[8] = liver-stage malaria parasite load reduction – cell-based, known kinase inhibitor set, luminescence, hepatoma host viability (AID 624392); details: Plasmodium liver stage in hepatoma cells, luciferase luminescence, concentration not given here; liver cell % of control: measured here: host liver cell viability; parasite % of control: stronger effect = lower value;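 note: infected cells incubated roughly two days before readout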

With `Cc1c2oc3c(C)ccc(C(=O)N[C@@H]4C(=O)N[C@H](C(C)C)C(=O)N5CCC[C@H]5C(=O)N(C)CC(=O)N(C)[C@@H](C(C)C)C(=O)O[C@@H]4C)c3nc-2c(C(=O)N[C@@H]2C(=O)N[C@H](C(C)C)C(=O)N3CCC[C@H]3C(=O)N(C)CC(=O)N(C)[C@@H](C(C)C)C(=O)O[C@@H]2C)c(N)c1=O` (I: T[dV]P[Sar][NMeV] / II: T[dV]P[Sar][NMeV]; ester I:1-I:C, II:1-II:C; linker I:N-II:N via Actinocin(9to1)) the parasite load remaining [1] was -0.02% (inactive), the viability [1] was 31.5% and the fluorescence ratio [2] was 0.91 (inactive). For the same molecule, the inhibition [3] was 1.53% (inactive), the inhibition [4] was 2.76% (inactive) and the fluorescence ratio [5] was 0.93 (inactive). The z-score [6] was -4.03 (active), the nuclear beta-catenin stimulation ([7]; at 10 µM) was 92.5% (active) and the nuclear beta-catenin stimulation ([7]; stimulation, at 2 µM) was 109%.

For `COc1cc2c(N3CCN(C(=O)Nc4ccc(OC(C)C)cc4)CC3)ncnc2cc1OCCCN1CCCCC1`, the liver cell % of control [8] was 61.6% and 84.6% and 95.9%, the parasite % of control [8] was 32.5% (inactive) and 57.6% (inactive) and 55.2% (inactive) and the nuclear beta-catenin stimulation ([7]; at 10 µM) was 1.7% (inactive). It also gave a nuclear beta-catenin stimulation ([7]; stimulation, at 2 µM) of -1.8%.

With `COc1cc(C)c(Cc2cnc(N)nc2N)cc1OC` the parasite load remaining [1] was 28% (inactive), the viability [1] was 73.1% and the fluorescence ratio [2] was 1.02 (inactive). The inhibition [3] was 1.98% (inactive), the inhibition [4] was 2.21% (inactive) and the fluorescence ratio [5] was 0.95 (inactive). For the same molecule, the z-score [6] was -0.323 (inactive), the nuclear beta-catenin stimulation ([7]; at 10 µM) was -0.5% (inactive) and the nuclear beta-catenin stimulation ([7]; stimulation, at 2 µM) was 0.4%.

In the case of `CCCN[C@H]1CCc2nc(N)sc2C1`, the parasite load remaining [1] is reported as 115% (inactive) and 91.5% (inactive) and 28.8% (inactive), the viability [1] is reported as 75% and 71% and 70.5% and the fluorescence ratio [2] is reported as 1.02 (inactive). The inhibition [3] was -0.4% (inactive), the inhibition [4] was -1.64% (inactive) and 0.67% (inactive) and the fluorescence ratio [5] was 0.97 (inactive) and 1 (inactive). For the same molecule, the z-score [6] was -0.903 (inactive) and 0.751 (inactive), the nuclear beta-catenin stimulation ([7]; at 10 µM) was 0.9% (inactive) and the nuclear beta-catenin stimulation ([7]; stimulation, at 2 µM) was 0.5%.

In the case of `Cc1c(O)cccc1C(=O)N[C@@H](CSc1ccccc1)[C@H](O)CN1C[C@H]2CCCC[C@H]2C[C@H]1C(=O)NC(C)(C)C`, the parasite load remaining [1] is reported as 23.1% (inactive) and 3.4% (inactive), the viability [1] is reported as 69.9% and 65.5% and the fluorescence ratio [2] is reported as 0.95 (inactive). The inhibition [3] was -4.36% (inactive), the inhibition [4] was 2.98% (inactive) and the fluorescence ratio [5] was 0.94 (inactive). For the same molecule, the z-score [6] was 0.175 (inactive), the nuclear beta-catenin stimulation ([7]; at 10 µM) was 2.3% (inactive) and the nuclear beta-catenin stimulation ([7]; stimulation, at 2 µM) was -1.9%.

In the case of `C[C@H]1COc2c(C3(N)CC3)c(F)cc3c(=O)c(C(=O)O)cn1c23`, the parasite load remaining [1] is reported as 143% (inactive) and 21.7% (inactive), the viability [1] is reported as 89.8% and 67.5% and the fluorescence ratio [2] is reported as 1.05 (inactive). The inhibition [3] was 5.15% (inactive), the inhibition [4] was -0.1% (inactive) and the fluorescence ratio [5] was 1.02 (inactive). For the same molecule, the z-score [6] was 0.653 (inactive), the nuclear beta-catenin stimulation ([7]; at 10 µM) was 1.2% (inactive) and the nuclear beta-catenin stimulation ([7]; stimulation, at 2 µM) was 0.2%.

With `CC(C)(C)NC(=O)[C@@H]1CN(Cc2cccnc2)CCN1C[C@@H](O)C[C@@H](Cc1ccccc1)C(=O)N[C@H]1c2ccccc2C[C@H]1O` the parasite load remaining [1] was 83.6% (inactive), the viability [1] was 71% and the inhibition [3] was -1.19% (inactive). The inhibition [4] was 1.44% (inactive), the fluorescence ratio [5] was 1.02 (inactive) and the z-score [6] was 0.687 (inactive). The nuclear beta-catenin stimulation ([7]; at 10 µM) was 1.8% (inactive) and the nuclear beta-catenin stimulation ([7]; stimulation, at 2 µM) was 1.7%.

Reference: PubChem BioAssay
